EPAC2 antag: human EPAC2 antagonism, validation | Q8WZA2 | EPAC2 Rap1B BODIPY-GDP exchange, fluorescence | Potency, µM (series often up to 112 µM), most hits filed as inhibitors | 16,000 tested, 1.7% active | AID 1645886; further: nearly all actives have a fitted effect of over 40% in size
Target sequence (Q8WZA2 whole entry, looked up): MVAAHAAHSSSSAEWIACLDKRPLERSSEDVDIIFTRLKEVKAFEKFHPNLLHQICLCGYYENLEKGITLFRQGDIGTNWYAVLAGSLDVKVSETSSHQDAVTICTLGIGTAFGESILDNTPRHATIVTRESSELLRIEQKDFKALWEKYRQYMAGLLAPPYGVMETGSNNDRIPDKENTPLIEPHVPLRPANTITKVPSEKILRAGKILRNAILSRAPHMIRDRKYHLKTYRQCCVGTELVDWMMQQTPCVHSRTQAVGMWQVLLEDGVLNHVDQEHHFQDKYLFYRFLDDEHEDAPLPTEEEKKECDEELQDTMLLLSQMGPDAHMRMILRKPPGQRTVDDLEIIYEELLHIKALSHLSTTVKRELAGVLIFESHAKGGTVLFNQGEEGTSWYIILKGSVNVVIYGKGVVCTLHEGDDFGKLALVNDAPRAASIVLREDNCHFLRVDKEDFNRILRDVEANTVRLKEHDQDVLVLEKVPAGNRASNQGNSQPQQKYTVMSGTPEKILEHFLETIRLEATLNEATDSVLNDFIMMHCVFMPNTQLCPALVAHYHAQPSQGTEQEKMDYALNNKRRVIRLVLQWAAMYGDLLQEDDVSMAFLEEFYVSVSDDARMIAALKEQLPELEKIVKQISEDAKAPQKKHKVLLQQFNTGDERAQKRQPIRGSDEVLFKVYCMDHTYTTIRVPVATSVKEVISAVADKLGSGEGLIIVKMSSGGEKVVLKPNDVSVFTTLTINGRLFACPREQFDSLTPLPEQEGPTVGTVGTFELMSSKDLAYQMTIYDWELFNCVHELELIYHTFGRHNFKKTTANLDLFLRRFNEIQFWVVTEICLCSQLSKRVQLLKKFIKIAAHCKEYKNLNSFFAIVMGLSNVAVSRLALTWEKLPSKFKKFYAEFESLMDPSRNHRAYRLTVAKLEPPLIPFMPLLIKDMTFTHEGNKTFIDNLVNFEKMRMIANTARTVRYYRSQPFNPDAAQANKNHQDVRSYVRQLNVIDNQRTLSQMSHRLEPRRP
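Normalized against a 6.5 mM cAMP agonist control, compounds were tested on 100 nM EPAC2 exchanging Rap1B-bound BODIPY-GDP (250 nM) for 50 uM GDP. Fluorescence drop (ex 480, em 540 nm) was tracked at room temperature over 30 min at 5-min intervals.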
EPAC1 agonist: human EPAC1 agonism, validation; O95398; EPAC1 Rap1b BODIPY-GDP exchange, fluorescence; Potency, µM, hits mostly activators; 16,000 tested, 1% active; further: nearly all actives have a fitted effect of over 70% in size
Numbers stand for hits; . = inactive; ? = inconclusive; ! = not confirmed by another sample; [ ] = dose if it differs, or a comment. This is a sample that favours compounds with a hit; in the whole collection about 2.9% have one here. The call rests on the fitted dose curve; in most records, active means well fitted curve in the direction sought with a large enough effect; inconclusive means small, poorly fitted or top-dose-only effect, or another doubt; inactive means no such curve, though single readings can be large; an effect the other way counts as inactive or inconclusive.

SMILES | EPAC2 antag | EPAC1 agonist
COC(=O)c1c(C)c2c(c(C)c1O)OC(=O)c1c(C)c(Cl)c(O)c(Cl)c1O2 | 2.5µM | .
COc1c(Cl)ccc(Cl)c1C(=O)O | . | .
CCC(C)(C)C(=O)O[C@@H]1C[C@@H](C)C=C2C=C[C@H](C)[C@H](CC[C@@H]3C[C@@H](O)CC(=O)O3)[C@H]21 | 50µM | .
CC(C)=CCC/C(C)=C/CC/C(C)=C/CC/C(C)=C/CC/C(C)=C/CC/C(C)=C/CC/C(C)=C/CC/C(C)=C/CC/C(C)=C/CO | . | .
CCOC(=O)C1CCCCN1C(=O)c1ccc(-n2cc(NC(=O)c3cccnc3)cn2)cc1 (stereo not drawn) | . | .
CCNc1ncc2nc(-c3cccc(C#N)c3)c(=O)n(C)c2n1 | ? | .
CC(C)Cc1nc2cc(NS(=O)(=O)N(C)C)cc(C(=O)N3CCN(c4ccccc4)CC3)c2n1C | . | .
CCN1CCN(C(=O)NC(C(=O)NC2C(=O)N3C2SC(C)(C)C3C(=O)O)c2ccccc2)C(=O)C1=O (stereo not drawn) | . | ?
CN1CCC(=C2c3ccccc3CCc3cccnc32)CC1 | . | .
O=C(c1cccc(F)c1)N1CCC2(CCCN(c3ccccn3)C2)CC1 | . | .
CCCCN1CC[C@H]2C=CC[C@@H](C(=O)Nc3ccc(Cl)cc3Cl)[C@H]2C1=O | ? | .
COC(=O)C1=C(C)NC(C)=C(C(=O)OC)C1c1ccccc1[N+](=O)[O-] | ? | .
Cc1cc(-c2ccc(N=Nc3c(S(=O)(=O)O)cc4cc(S(=O)(=O)O)cc(N)c4c3O)c(C)c2)ccc1N=Nc1c(S(=O)(=O)O)cc2cc(S(=O)(=O)O)cc(N)c2c1O | 50µM | .
Nc1ccc2cc3ccc(N)cc3nc2c1 | . | 100µM
CC(=O)c1ccc2oc3ccccc3c(=O)c2c1 | . | .
COc1ccc(Oc2ncc3ncc(=O)n(CCc4ccccc4)c3n2)cc1 | . | .
CCCCOc1ccc(CC(=O)NO)cc1 | . | ?
CCOc1nc2cccc(C(=O)OC(C)OC(=O)OC3CCCCC3)c2n1Cc1ccc(-c2ccccc2-c2nn[nH]n2)cc1 (stereo not drawn) | 56µM | ?
COc1ccc(C(=O)N2CCC3(CC2)CCN(c2ccncc2)CC3)cc1 | . | .
COc1cc(-c2c(-c3cc(OC)c(OC)c(OC)c3)noc2C)ccc1F | ? | .
COc1ccc(CNC(=O)C2CCCN2c2nc(C)c3ccccc3n2)cc1 (stereo not drawn) | . | .
CC(=O)Oc1ccc(C2(c3ccc(OC(C)=O)cc3)C(=O)Nc3ccccc32)cc1 | . | .
COc1ccc(C(=O)N2CCC[C@@]3(CCN(Cc4ccncc4)C3)C2)cc1 | . | .
CN(C)c1ncc2nc(-c3ccc(F)cc3)c(=O)n(-c3ccccc3)c2n1 | . | 100µM
CCCCCCCC/C=C\CCCCCCCC(=O)N[C@@H](CO)Cc1ccc(O)cc1 | 20µM | .
SMILES | EPAC2 antag | EPAC1 agonist
Cc1cnc(-n2ncc(C(=O)N(C)C3CCOC3)c2-c2cccs2)nc1-c1ccc(F)cc1 (stereo not drawn) | . | .
O=c1cc(-c2cccc(O)c2)oc2ccc(O)cc12 | . | .
COC(=O)C[C@H]1c2cc(C(F)(F)F)ccc2S(=O)(=O)N1c1ccc(N(C)C)cc1 | ? | .
CCC(=O)O[C@H]1[C@H](O[C@@H]2[C@@H](C)[C@H](O[C@H]3C[C@@](C)(OC)[C@@H](O)[C@H](C)O3)[C@@H](C)C(=O)O[C@H](CC)[C@@](C)(O)[C@H](O)[C@@H](C)C(=O)[C@H](C)C[C@@]2(C)O)O[C@H](C)C[C@@H]1N(C)C | 31.6µM | .
Cc1ccc(O)c(N=Nc2ccccc2)n1 | 56µM! | .
CN(Cc1cnc2ccccn12)C1CCN(c2cccc(NC(=O)c3cccnc3)c2)CC1 | . | .
Cc1cc(C)cc(C(=O)C[n+]2cccc(Br)c2)c1 | . | .
O=C(CN1CCN(Cc2ccc3c(c2)OCO3)CC1)N1c2ccccc2Sc2ccccc21 | . | .
Clc1cccc(C(c2ccc3nc[nH]c3c2)n2ccnc2)c1 (stereo not drawn) | . | .
CCN(CC)CCCC(C)Nc1cc(/C=C/c2ccccc2Cl)nc2cc(Cl)ccc12 (stereo not drawn) | . | .
O=c1c(-c2ccc(F)c(F)c2)nc2cncnc2n1Cc1ccccc1Cl | ? | 100µM
CCOC(=O)CCC(=O)O[C@H]1[C@H](O[C@@H]2[C@@H](C)[C@H](O[C@H]3C[C@@](C)(OC)[C@@H](O)[C@H](C)O3)[C@@H](C)C(=O)O[C@H](CC)[C@@](C)(O)[C@H](O)[C@@H](C)C(=O)[C@H](C)C[C@@]2(C)O)O[C@H](C)C[C@@H]1N(C)C | . | .
O=c1c(-c2cc(F)cc(F)c2)nc2cncnc2n1Cc1ccccc1Cl | . | ?
O=C(CN1Cc2ccccc2OC(c2ccsc2)C1)N1CCN(Cc2ccc3c(c2)OCO3)CC1 (stereo not drawn) | 56µM | .
S=C(S)O[C@@H]1C[C@@H]2C[C@H]1[C@@H]1CCC[C@H]21 | 50.1µM | .
C=Nc1ccc(/C=C/c2ccnc3ccccc23)cc1 | . | 100µM
CCC(=O)OCC(=O)[C@@]1(OC(=O)CC)[C@H](C)C[C@H]2[C@H]3[C@H]([C@@H](O)C[C@@]21C)[C@@]1(C)C=CC(=O)C=C1C[C@H]3Cl | . | .
